Compounds with a hit are over-represented: about 9% of the library has one in this group of screens.
HP1b chromo inh: HP1-beta chromodomain-methylated histone interaction inhibition; P83916; AlphaScreen HP1-beta / biotin-H3K9me3 peptide binding; Potency, µM (highest dose often 114 µM), actives largely listed as inhibitors; actives 0.56% (n = 390,000); AID 540317; also: nearly all actives have a fitted effect of over 70% in size
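AlphaScreen: HP1-beta (50 nM) preformed 30 min with biotin-H3(1-18)K9me3 peptide (50 nM) in PBS pH 7.4, 0.01% Tween-20. Compound added for 30 min at RT, then streptavidin donor/nickel chelate acceptor beads (10 ug/mL) for 30 min.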
PLK1 PBD inh: PLK1 (human) polo-box domain binding inhibition; P53350; Plk1 PBD binding of FITC phosphopeptide, fluorescence polarization; Potency, µM, hits mostly inhibitors; actives 2.8% (n = 360,000); AID 720504; also: series mostly up to about 57 µM; nearly all actives have a fitted effect of over 65% in size
Target sequence (P53350 whole entry, looked up, the tested form may be a part): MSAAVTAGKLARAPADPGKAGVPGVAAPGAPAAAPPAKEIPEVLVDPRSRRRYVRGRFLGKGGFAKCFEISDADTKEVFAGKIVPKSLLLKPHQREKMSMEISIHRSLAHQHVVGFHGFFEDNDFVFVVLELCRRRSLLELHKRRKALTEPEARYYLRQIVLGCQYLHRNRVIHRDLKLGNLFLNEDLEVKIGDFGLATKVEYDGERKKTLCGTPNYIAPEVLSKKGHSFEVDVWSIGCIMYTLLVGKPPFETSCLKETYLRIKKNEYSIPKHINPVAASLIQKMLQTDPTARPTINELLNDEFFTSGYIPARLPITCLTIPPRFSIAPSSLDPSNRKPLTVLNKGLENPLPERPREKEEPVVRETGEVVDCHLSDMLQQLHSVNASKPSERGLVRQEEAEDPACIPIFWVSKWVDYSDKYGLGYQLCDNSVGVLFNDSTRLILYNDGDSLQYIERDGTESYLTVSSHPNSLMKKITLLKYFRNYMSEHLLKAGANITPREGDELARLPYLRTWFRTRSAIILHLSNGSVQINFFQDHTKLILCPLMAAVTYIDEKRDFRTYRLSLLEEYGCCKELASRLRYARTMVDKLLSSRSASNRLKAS
G9a block: G9a (human) methyltransferase inhibition. AID 504332. G9a H3K9 monomethylation, AlphaScreen, 2 h. Potency, µM (titrated, usually from 102 µM), hits mostly inhibitors. actives 8.8% (n = 350,000); also: nearly all actives have a fitted effect of over 75% in size
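Readings reflect AlphaScreen signal from monomethyl-H3K9 antibody detection. HMT at 20 nM; substrate b-H3K9 500 nM; cofactor SAM 20 uM; 2 h RT reaction; compounds tested as titrations in qHTS with 15 min preincubation.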
12-LOX inh: blocks human arachidonate 12S-lipoxygenase | P18054 | purified 12hLO, xylenol orange hydroperoxide absorbance | Potency, µM (titrated, usually from 108 µM), hits mostly inhibitors | actives 1.1% (n = 580,000) | AID 1671190
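Purified human 12hLO (150 nM final) in 25 mM Hepes, 0.01% Triton X-100, pH 7.0 was preincubated 15 min at room temperature with compound. Then 40 uM arachidonic acid was added, 30 min. Hydroperoxide was read by Fe-XO absorbance ratio 573/405 nm.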
JMJD2A Tudor: inhibitors of human JMJD2A Tudor domain. Potency, µM (series often up to 114 µM), actives largely listed as inhibitors. AlphaScreen JMJD2A-Tudor / H3K4me3 peptide binding. actives 4.4% (n = 390,000). O75164; also: nearly all actives have a fitted effect of over 50% in size
BAZ2B block: inhibitors of human BAZ2B bromodomain. Potency, µM (doses to about 114 µM), actives largely listed as inhibitors. Q9UIF8. AID 504333. AlphaScreen BAZ2B-H3K14Ac peptide displacement. actives 4.4% (n = 360,000); also: nearly all actives have a fitted effect of over 60% in size
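Protein-peptide AlphaScreen: BAZ2B 50 nM, b-H3K14Ac 50 nM, 1x PBS pH 7.4 + 0.01% Tween-20. Preincubation 30 min RT; cpd 30 min RT (top 110 uM); beads 20 min RT, light-protected.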
Numbers stand for hits; i = inactive; ? = inconclusive; nt = no result given; [ ] = remark or other dose. Calls follow the shape of the dose curve; as a rule, active = well fitted curve in the direction sought with a large enough effect; inconclusive = small, poorly fitted or top-dose-only effect, or another doubt; inactive = no such curve, though single readings can be large; an effect the other way counts as inactive or inconclusive.

SMILES	HP1b chromo inh	PLK1 PBD inh	G9a block	12-LOX inh	JMJD2A Tudor	BAZ2B block
c1ccc(C2=Nn3c(nnc3-c3ccco3)SC2)cc1	i	29.9µM	31.6µM	?	i	i
O=C(Oc1cccc2c(O)cccc12)c1ccccc1Cl	i	i	nt	i	i	nt
Cc1ccc(C(=O)N/N=C/C=C/c2ccccc2)cc1	i	i	i	i	i	i
C=C1c2ccccc2NC(=O)N1c1ccc(C)cc1	i	i	8.9µM	i	i	i
COc1ccc(CCNC(=O)CSc2nnnn2Cc2ccc3c(c2)OCO3)cc1OC	i	i	i	i	i	nt
OC(CN1CCOCC1)Cn1c2ccccc2c2ccccc21 (stereo unspecified)	i	i	?	i	i	i
COc1cccc(/C=N/n2c(-c3n[nH]c4c3CCC4)n[nH]c2=S)c1OC	?	?	2.5µM	i	3.2µM	i
Cc1ccc(NS(=O)(=O)c2c(C(=O)N3CCOCC3)c(C)n(C)c2C)cc1C	i	i	i	i	i	i
Cc1ccc(Cc2c(-c3ccccc3)nc3c(C)cc(Br)cn23)cc1	nt	i	nt	i	nt	nt
Fc1ccc(-c2csc(Nc3ccccn3)n2)c(F)c1	?	i	nt	i	i	i
CCOc1ncccc1C(=O)Nc1cccc(C(=O)Nc2cccc(S(=O)(=O)CCO)c2)c1	i	i	i	i	i	i
Cc1ccc(NC(=O)C(Cc2ccccc2)NS(=O)(=O)c2cccc3nsnc23)c(C)c1 (stereo unspecified)	i	nt	i	?	?	nt
C=CCNC(=S)NNC(=O)c1ccc(OCCCC)cc1	i	i	i	i	i	i
CCC1(CC)Cc2ccccc2C(CC(=O)N2CCOCC2)=N1	i	i	39.8µM	?	22.4µM	56.2µM
Cc1ccc(NC(=O)C2CCN(C(=O)[C@@H]3Cc4ccccc4CN3)CC2)c(C)c1	i	i	45µM	?	i	i
O=C(Nc1ccc(Br)cc1)C1CC(O)CN1C(=O)OCc1ccccc1 (stereo unspecified)	i	i	i	i	i	i
O=S(=O)(Nc1nc2ccccc2nc1Nc1ccc(N2CCOCC2)cc1)c1cc(Cl)ccc1Cl	i	12µM	?	i	?	i
COc1cc(/C=C/c2ccc3cccc(OC)c3n2)ccc1OC(C)=O	nt	nt	nt	i	nt	nt
CCCC1=NN2C(=N)/C(=C\c3cc(C)n(-c4cccc(C)c4)c3C)C(=O)N=C2S1	i	?	i	i	i	i
Cc1cccc(C(=O)Nc2onc(C)c2C#N)c1	i	i	nt	i	89.1µM	?
Cc1cc(C(=O)COC(=O)Cc2ccc(Br)cc2)c(C)n1C	i	i	?	i	i	50µM
Cc1cc(Br)cc(C)c1OCC(=O)NNC(=O)CCC(=O)NCc1ccccc1	i	i	i	i	i	i
Cc1cccc(C)c1NC(=O)CSc1nnc(-c2ccco2)c(-c2ccco2)n1	50µM	19µM	i[0.501 µM]	nt	25µM	2.5µM
Cc1ccccc1NC(=O)CN1CCN(C)CC1	28.2µM	i	10µM	?	3.16µM	28.2µM
O=S(=O)(NC[C@H]1O[C@@H](CO)[C@@H](O)[C@H]1N1CCCC1)c1cccs1	nt	nt	nt	15.8µM	nt	nt
SMILES	HP1b chromo inh	PLK1 PBD inh	G9a block	12-LOX inh	JMJD2A Tudor	BAZ2B block
O=C1c2ccccc2C(=O)N1CC(O)Cn1nnc2ccccc21 (stereo unspecified)	i	i	i	i	i	i
S=c1[nH]nc(CCc2ccccc2)n1Cc1ccccc1	i	i	3.5µM	?	?	i
CCCn1nnnc1NCc1ccc(F)cc1	i	i	nt	i	i	i
COc1ccc2c(CN3CCCC3)cc(=O)oc2c1	nt	i	nt	?	nt	nt
CCOc1ccc(N2C(=O)CC(NC3CCCCNC3=O)C2=O)cc1 (stereo unspecified)	i	i	7.94µM	?	i	i
CC1CCN(CCCCOc2ccc(F)cc2)CC1	?	i	?	nt	3.16µM	?
CCOC(=O)C1(C)C=C(Nc2ccc(C(=O)O)cc2)C(=O)N1c1ccc(C(=O)O)cc1 (stereo unspecified)	i	nt	i	?	i	i
Brc1ccccc1C1=Nn2c(nnc2-c2ccccc2)SC1	i	?	31.6µM	i	i	i
N#Cc1cccc(NC(=O)Cn2cnc(S(=O)(=O)N3CCOCC3)c2)c1	i	9.47µM	?	nt	?	i
Cn1c2ccccc2c(=O)c2ccc(C#CC3(N)CCCCC3)cc21	i	i	40µM	?	i	i
Cc1ccc(C(=O)NC2CCN(c3cc(-c4ccc(F)cc4)[nH]n3)CC2)c(C)c1	nt	nt	nt	i	nt	nt
CCCCCCCCCCCCCCCC[n+]1ccc(/C=N/O)cc1	i	i	i	?	i	i
Cc1ccc(NS(=O)(=O)c2ccc(CCC(=O)NC3CC3)cc2)cc1	i	i	i	i	i	i
O=C(CCC(=O)N1CCOc2ccccc21)Nc1cc(F)ccc1F	i	24µM	nt	i	?	i
CCOc1ccc2ncc(S(=O)(=O)c3ccccc3)c(N3CCN(c4ccccc4)CC3)c2c1	i	i	nt	i	?	nt
CCN=C(NCC)SC1CC(=O)N(c2cccc(OC)c2)C1=O (stereo unspecified)	i	i	i	?	i	i
CCC(=O)Nc1ccc(Cl)c(NC(=O)c2ccc([N+](=O)[O-])cc2)c1	i	8.4µM	i	i	?	i
[O-][n+]1ccccc1SC/C=C/c1ccccc1	i	i	i	?	i	i
Cn1c(SCc2ccccc2)nc(N)c(N=O)c1=O	i	i	nt	i	i	nt
CCOc1ccc(S(=O)(=O)NCC(c2ccc(N(C)C)cc2)N2CCCC2)cc1 (stereo unspecified)	i	nt	20µM	i	?	35µM
COc1ccccc1CNC(=O)C(=O)Nc1nccs1	i	i	?	i	?	i
CC(C)n1c(=S)[nH]c2cc(Cl)ccc21	i	?	10µM	?	?	?
CC(C)CCC(CCN1CCCC1)c1ccc2c(c1)OCO2 (stereo unspecified)	?	i	i	i	1.41µM	i
O=C(NCCc1cccc2cccnc12)c1cc[n+]([O-])cc1	nt	nt	nt	i	nt	nt
CN(C)CCOC1c2ccccc2C=Cc2ccccc21	i	i	nt	i	i	nt
O=C1CN(C(=O)COC(=O)CCNS(=O)(=O)c2ccc(Cl)cc2)c2ccccc2N1	i	i	i	i	i	i
O=C(COC(=O)/C=C/c1ccc(Br)o1)NC1CCCCC1	i	i	i[12.7 µM]	i	79µM	?
C/C(=N\NC(=O)c1nnn(-c2nonc2N)c1CN(C)c1ccccc1)c1ccc(O)cc1	i	i	i	i	i	i
c1ccc2c(c1)nnn1c3ccccc3nc21	nt	nt	i	nt	nt	i

Compound activity: PubChem, National Center for Advancing Translational Sciences (NCATS)
